# Bioassay records as filed in PubChem.
# A selection: hits, their analogues and other compounds. The true share with any hit is near 0.88%.
# Akt phos inh: Akt phosphorylation inhibition; Neuro2A IGF-stimulated pAkt S473 HTRF, 20 min; stronger effect = lower value; activity change, % for hits at 50 µM; AID 651550; hit rate 0.32% among 360,000; in the data active means activity change below about -80%; inconclusive means mostly about -51% to -80%; further: on the % scale 0 is the no-effect control and ±100 the full control effect
#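 Neuro2A cells (4,500/well, DMEM with 0.5% FBS) were treated with compound at a single 50 µM final concentration, stimulated with 6 nM IGF for 20 min at 37 °C, and lysed. Phospho-Akt Ser473 was read by HTRF as 665/615 ratio ×10^4.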
# GRP78 ERSR act: ER stress response induction in glioma; U87-MG GRP78 promoter luciferase reporter, 16 h; Potency, µM, without a hit: at the top dose activation, usual class: activators; hit rate 0.02% among 420,000; AID 602332; active means well fitted curve in the direction sought with a large enough effect; inconclusive means small, poorly fitted or top-dose-only effect, or another doubt; inactive means no such curve, though single readings can be large; an effect the other way counts as inactive or inconclusive; further: potency means the concentration at half of the fitted maximal effect; series mostly up to about 76 µM; % of control where 0% means no effect; nearly all actives have a fitted effect of over 35% in size
#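 Stably transfected U87-MG human glioma cells carrying a GRP78-based luminescent sensor were seeded at 1000 cells/well, pin-dosed with compounds and incubated 16 h. Luciferase reagent was then added, and end-point luminescence was read after 10 min at room temperature.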
# Six1-Eya2 inh: Six1/Eya2 interaction inhibition; hit rate 0.56% among 360,000; activity change, % (concentration not given with the values); AlphaScreen GST-Six1/His-Eya2 binding, biochemical; stronger effect = lower value; further: on the % scale 0 is the no-effect control and ±100 the full control effect
# Target sequence (O00167 whole entry, looked up): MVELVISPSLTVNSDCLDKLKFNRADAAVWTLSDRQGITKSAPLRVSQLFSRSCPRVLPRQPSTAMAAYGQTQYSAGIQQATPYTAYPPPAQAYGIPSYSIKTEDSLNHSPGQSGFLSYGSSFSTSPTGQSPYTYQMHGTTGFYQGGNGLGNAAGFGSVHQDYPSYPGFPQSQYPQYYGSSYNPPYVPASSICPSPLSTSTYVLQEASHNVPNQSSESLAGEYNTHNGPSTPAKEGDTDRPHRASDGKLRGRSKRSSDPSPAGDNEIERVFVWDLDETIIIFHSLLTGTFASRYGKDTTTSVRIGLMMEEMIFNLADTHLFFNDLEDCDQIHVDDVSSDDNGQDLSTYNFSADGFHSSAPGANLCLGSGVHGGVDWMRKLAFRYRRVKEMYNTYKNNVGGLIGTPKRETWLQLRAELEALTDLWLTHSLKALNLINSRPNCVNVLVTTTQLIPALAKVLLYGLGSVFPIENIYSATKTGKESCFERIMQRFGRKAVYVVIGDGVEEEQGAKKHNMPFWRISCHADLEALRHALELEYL
# Target sequence (Q15475 whole entry, looked up): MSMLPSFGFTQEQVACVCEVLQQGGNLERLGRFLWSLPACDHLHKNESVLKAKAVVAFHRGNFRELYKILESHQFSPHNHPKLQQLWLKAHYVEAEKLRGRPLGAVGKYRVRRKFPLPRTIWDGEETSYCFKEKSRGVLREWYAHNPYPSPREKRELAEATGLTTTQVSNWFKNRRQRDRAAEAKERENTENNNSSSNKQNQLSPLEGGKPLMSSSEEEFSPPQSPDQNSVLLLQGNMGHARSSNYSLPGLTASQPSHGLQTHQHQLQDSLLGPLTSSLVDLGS
#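 GST-Six1 + His-Eya2 (5X stock: 250/500 nM); Tris pH 8.0, 300 mM NaCl, 0.05% BSA, 0.02% Tween 20; GSH donor/Ni acceptor beads; 1 h 37 °C dark; AlphaScreen readout.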
# RGS4 inh: inhibitors of human regulator of G protein signaling 4; Transcreener GDP fluorescence polarization, RGS4-accelerated GTP hydrolysis; hit rate 0.039% among 390,000; P49798; Potency, µM (top dose mostly 114 µM), for inactives: at the top dose activity change, negative = inhibition, actives largely listed as inhibitors; active means well fitted curve in the direction sought with a large enough effect; inconclusive means small, poorly fitted or top-dose-only effect, or another doubt; inactive means no such curve, though single readings can be large; an effect the other way counts as inactive or inconclusive; further: potency means the concentration at half of the fitted maximal effect; on the % scale 0 is the no-effect control and ±100 the full control effect; nearly all actives have a fitted effect of over 75% in size
#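 MLSMR compounds (23 nl, pin-transferred) preincubated 10 min at room temperature with a 500nM (2x) first reagent, then RGS4 at 900nM (2x) plus Transcreener GDP mix added; fluorescence polarization (620/688 nm) read before and after 90 min at 30 °C.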
# CtBP-E1A blk: blocks the CtBP interaction with E1A. activity change, % (no concentration beside the values). AlphaScreen GST-E1A/His-CtBP binding, 1536-well; stronger effect = lower value. hit rate 0.49% among 340,000; further: on the % scale 0 is the no-effect control and ±100 the full control effect
#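 Steps: dispense buffer (Tris pH 8.0, NaCl 300 mM, TCEP 1 mM, BSA, Tween 20); add 5X protein mix (GST-E1A, His-CtBP, 125 nM each); pin 23 nL compound; 2 h at 37 °C, dark; add 5X beads (50 ug/mL); 1 h; read.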
# Starred values were filed as active, the others as inactive; i = inactive; ? = inconclusive; nt = no result given; [ ] = dose if it differs, or a comment. Unless noted, no stated cut-off is given here; in the data, active means activity change below about -65%; inconclusive means mostly about -30% to -63%; inactive means weaker than that.
SMILES,Akt phos inh,GRP78 ERSR act,Six1-Eya2 inh,RGS4 inh,CtBP-E1A blk
O=C(O)CCSCCC(=O)O,-106%*,-4%,-6,9%,-1
O=C(NC(c1ccc(Cl)cc1)c1cc(Cl)c2cccnc2c1O)c1cccnc1 (stereo not given),i,-2%,-17,0%,-4
Cc1ccc(NC(=O)N2CCCC2C(=O)NCCc2ccccc2)cc1 (stereo not given),-121%*,4%,-3,19%,8
CCCC1(C)C(C#N)C(=O)NC(=O)C1C#N (stereo not given),i,-1%,-2,-13%,3
O=C(CN1C(=O)c2ccccc2C1=O)OCC(=O)c1ccc(F)cc1,i,1%,5,-19%,2
Cc1ccc(-c2nc3c4ccccc4[nH]c(=O)n3n2)cc1,nt,2%,nt,9%,nt
CCc1ccc(S(=O)(=O)/N=C2\C=C(Nc3ccc(O)cc3)C(=O)c3ccccc32)cc1,i,-19%,-70*,-28%,-89*
C[C@H](NC(=O)NCc1ccc(F)cc1)C(=O)O,i,-3%,10,7%,-9
O=c1nccc(NCc2ccco2)[nH]1,-108%*,-2%,4,17%,5
Cc1cc([N+](=O)[O-])cc(/C=N/n2c(C)nc3ccccc3c2=O)c1O,i,-7%,?,-23%,-86*
NCC(O)COc1cccc2ccccc12 (stereo not given),nt,-3%,nt,i,nt
CCOC(=O)C1CCCN(C(=O)Cn2ncc3c4ccccc4n(Cc4ccccc4)c3c2=O)C1 (stereo not given),nt,14%,nt,4%,nt
COc1ccc(C(=O)NCCc2nnc3n2CCN(CC2CC=CCC2)CC3)cc1 (stereo not given),nt,-5%,nt,nt,nt
Cc1ncc(CO)c(/C=N/NC(=S)Nc2ccc(F)cc2)c1O,i,-3%,-90*,-25%,-86*
Nc1c(Br)cc(Br)c2c1C(=O)c1c(cccc1S(=O)(=O)O)C2=O,i,-3%,?,18%,-74*
CC(=O)Nc1ccc(/C=C/C(=O)c2ccc(-n3nncc3-c3ccccc3)cc2)cc1,nt,15%,nt,-44%,nt
Cc1ccc(NC2=C(Cl)C(=O)OC2NC(=O)c2ccccc2)cc1 (stereo not given),i,-8%,-2,9%[56.9 µM],3
CC(C)N1C[C@@H](Sc2ccccn2)C[C@H]1C(=O)Nc1ccc2c(c1)Nc1ccccc1CC2,nt,-1%,nt,nt,nt
Cc1c(C(=O)N/N=C/c2ccc(-c3ccccc3[N+](=O)[O-])o2)sc(N)c1C#N,i,5%,?,?,0
Oc1c(CN2CCCCC2)cc(Br)c2cccnc12,i,?,-91*,?,-92*
O=C(C[n+]1ccccc1Br)c1ccc2c(c1)CCCC2,nt,-1%,nt,nt,nt
Cc1ccc(OCc2nnc(N)s2)cc1,i,1%,4,-11%,-2
O=C(NCc1cccnc1)[C@@H]1CC=C[C@@H]2CCN(C3CCCCC3)C(=O)[C@@H]21,nt,-2%,nt,nt,nt
CC(C)(C)Cc1nnc(NC(=O)c2ccco2)s1,i,2%,-3,12%,-11
Cc1ccc2[nH]c(=O)c(C3C(C#N)=C(N)Oc4c3ccc3cccnc43)cc2c1 (stereo not given),i,-12%,?,?,-92*
SMILES,Akt phos inh,GRP78 ERSR act,Six1-Eya2 inh,RGS4 inh,CtBP-E1A blk
Cc1ccc(N(CC(=O)Nc2c(C)n(C)n(-c3ccccc3)c2=O)S(C)(=O)=O)cc1C,-109%*,-2%,-4,-14%,7
O=C(Oc1cccc2cccnc12)c1cccc(N2C(=O)C3C4CCC(C4)C3C2=O)c1 (stereo not given),i,-2%,-87*,22%,-12
Cc1ccc(NC2=C(Cl)C(=O)c3ccccc3C2=O)cc1,i,-11%,-10,-12%,11
c1cnc2cc3c(cc2n1)[C@@H]1CNC[C@@H]3C1,nt,-1%,nt,nt,nt
O=C(O)c1ccc(NS(=O)(=O)c2ccc3c(c2)C(=O)c2ccccc2C3=O)cc1,i,1%,-72*,7%,?
COc1ccccc1/C=C/C=N/N1CCN(Cc2ccccc2)CC1,i,-5%,4,15%,-16
CC1=C(C(N)=O)C(c2ccccc2)n2nc(-c3ccncc3)nc2N1 (stereo not given),i,-5%,1,8%,16
CN1CCC(N(Cc2cccs2)c2ccccc2)CC1,nt,-1%,nt,nt,nt
CCc1ccccc1N(CC)C(=O)CCc1nc(-c2ccc(C)cc2)no1,-116%*,-2%,14,-6%,25
CCC1(C2CCN(C(=O)c3cc(F)ccc3F)CC2)NC(=O)N(CCc2scnc2C)C1=O (stereo not given),nt,-5%,nt,nt,nt
COc1cccc(-c2cnc3c(NC=O)cc(-c4ccc(O)c(OC)c4)cn23)c1,i,-6%,?,nt,-71*
CCOC(=O)C1=C(C)NC(=O)NC1C1CC=CCC1 (stereo not given),i,-4%,6,-23%[11.4 µM],3
O=C(COc1ccccc1C(=O)Nc1ccccc1)Nc1ccccc1F,nt,-1%,nt,nt,nt
C=C(Br)COC(c1ccco1)[C@H](Cc1ccccc1)NC(=O)OC(C)(C)C (stereo not given in full),nt,-1%,nt,nt,nt
CCOc1cc(/C=C(\C#N)c2[nH]nc(N)c2C#N)ccc1O,i,5%,-67*,-34%,-81*
NC1=NC(=O)/C(=C\c2ccc(O)c([N+](=O)[O-])c2)S1,i,-2%,-76*,7%,-82*
Cc1ccc(/C=N/Nc2cn[nH]c(=O)n2)o1,i,2%,?,-15%,-68*
O=C(CN1CC(=O)Oc2ccccc21)OCC(=O)c1ccccc1,i,2%,-91*,-18%,-92*
CC(Oc1cccc(Br)c1)C(=O)NNC(=O)c1ccccn1 (stereo not given),i,4%,?,-9%,?
COc1cc2nc(N3CCCC(O)C3)c(CNCc3ccccc3F)cc2c(OC)c1OC (stereo not given),nt,-3%,nt,nt,nt
CCc1ccc(/C=N/NC(=O)c2cc(-c3ccncc3)nc3ccccc23)s1,i,-3%,-14,?,-5
COc1ccc(NC(=O)c2cccc(N3C(=O)c4ccc(C(=O)Nc5ccc(OC)c(O)c5)cc4C3=O)c2)cc1O,i,-7%,?,-9%,-66*
NC(=S)NN=Cc1nccc2ccccc12,i,-1%,-81*,-43%,-94*
N#Cc1c(SCC(=O)Nc2nccs2)sc2c(O)cc(=O)[nH]c12,i,5%,?,-44%,-70*
COc1cc(=O)n2c(c1C(=O)N(C)Cc1nonc1C)CCN(CC1CC=CCC1)CC2 (stereo not given),nt,-4%,nt,nt,nt
CC1(C(=O)O)CCC(C(=O)NNC(=O)c2ccccc2Cl)C1(C)C (stereo not given),i,-10%,0,17%,-65*
CCOC(=O)C1=C(C)OC(N)=C(C#N)C1C1CCCCC1 (stereo not given),-118%*,-6%,-2,-7%,5
Cc1cccc2cc(CNCCCN3CCCC3=O)c(N3CCN4CCCC4C3)nc12 (stereo not given),nt,-2%,nt,nt,nt
CSC1=NC(NCCCO)c2c(sc3c2CC(C)(C)OC3)N1 (stereo not given),-101%*,-5%,14,-31%,0
O=C(COC(=O)C1CCC(=O)N1)Nc1ccc(Cl)cc1Cl (stereo not given),i,0%,4,30%,-2
